Mcl1-Noxa inh = disrupts binding of human Mcl-1 to Noxa peptide. Q07820. TR-FRET Mcl-1/Noxa peptide binding, 2 h. inhibition, % at 21.7 µM. hit rate 1.5% among 220,000;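 active means compounds that cut the protein-peptide binding signal by more than 50% relative to plate controls in a single-dose test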;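 further: His-tagged Mcl-1 with rhodamine Noxa BH3 peptide and terbium anti-His antibody; 0% = Mcl-1 plus Noxa peptide wells and 100% = peptide-only wells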
Target sequence (Q07820 whole entry, looked up): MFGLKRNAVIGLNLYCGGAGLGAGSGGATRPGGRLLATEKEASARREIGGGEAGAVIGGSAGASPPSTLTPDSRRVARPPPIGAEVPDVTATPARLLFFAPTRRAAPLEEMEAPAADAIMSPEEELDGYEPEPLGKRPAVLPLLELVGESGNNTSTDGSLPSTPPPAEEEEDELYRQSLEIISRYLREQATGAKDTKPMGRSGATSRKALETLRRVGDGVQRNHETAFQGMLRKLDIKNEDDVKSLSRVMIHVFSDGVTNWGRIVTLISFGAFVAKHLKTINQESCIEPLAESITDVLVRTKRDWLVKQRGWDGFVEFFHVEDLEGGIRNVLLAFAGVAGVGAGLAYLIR
14-3-3 Bad PPI = disrupts binding of bovine 14-3-3 zeta to phospho-Bad peptide; hit rate 0.71% among 220,000; TR-FRET 14-3-3zeta/Dy647-pBad peptide displacement, 1 h; P63103; inhibition, % at 21.7 µM;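 active means inhibition above about 70%, limit read from the data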;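 further: 0% = full 14-3-3 plus peptide FRET controls and 100% = background without 14-3-3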
Target sequence (P63103 whole entry, looked up): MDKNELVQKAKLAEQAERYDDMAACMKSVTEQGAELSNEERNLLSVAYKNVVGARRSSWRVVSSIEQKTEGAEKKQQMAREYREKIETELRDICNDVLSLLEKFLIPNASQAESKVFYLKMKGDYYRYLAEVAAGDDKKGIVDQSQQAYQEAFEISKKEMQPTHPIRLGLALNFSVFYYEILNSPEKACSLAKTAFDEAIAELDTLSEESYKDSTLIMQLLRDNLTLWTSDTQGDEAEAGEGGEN
Bim-Mcl-1 = inhibitors of Bim-Mcl-1 interaction, human; AID 1009; Bead-based flow cytometry, Bim peptide-Mcl-1 binding; inhibition, % at 10 µM; Q07820; hit rate 0.1% among 190,000; in the data active means inhibition above about 40%;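 further: 0% = no compound tracer wells and 100% = peptide blocker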
p47phox inh = p47phox (human) inhibition | P14598 | p47phox/p22phox peptide binding, fluorescence polarization, 2 h | inhibition, % at 24.7 µM | hit rate 0.53% among 220,000 | AID 1274;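 active means inhibition above about 30%, limit read from the data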;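 further: 0% = p47phox with labelled peptide and 100% = labelled peptide alone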
Mcl1 Bid PPI = Mcl-1/Bid interaction inhibition | Q07820 | TR-FRET Mcl-1/Bid-Dy647 peptide binding, 1536-well | inhibition, % at 21.7 µM | hit rate 0.97% among 220,000 | AID 1021;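 active means compounds that cut the binding signal by more than half at the single screening dose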;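 further: His-tagged Mcl-1 with europium anti-His antibody binding Bid BH3 peptide; 0% = Mcl-1 plus peptide wells and 100% = peptide-only wells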
* = called active by the depositor; . = no result given; [ ] = another dose, or the depositor's remark. Compounds with a hit are over-represented: about 3.1% of the library has one in this group of screens.

SMILES | Mcl1-Noxa inh | 14-3-3 Bad PPI | Bim-Mcl-1 | p47phox inh | Mcl1 Bid PPI
O=c1cc(-c2ccccc2)oc2cc(OCc3ccccc3)cc(O)c12 | 10 | 11 | 1 | -14 | -15
COc1ccc(NC(=O)CCS(=O)(=O)c2cccc3nonc23)c(OC)c1 | 6 | -2 | -1 | 80* | -5
CCOC(=O)CSc1nnc2n1C(C)(C)Cc1ccccc1-2 | 92* | 12 | -3 | -2 | -11
Cc1nc2ccccc2n1CC(=O)NC1CCCC1 | 16 | 71* | -2 | -5 | -8
O=C(O)c1cc(N2N=C(C(F)(F)F)/C(=C/C=C/c3ccco3)C2=O)ccc1Cl | 106* | 27 | -4 | -34 | 86*
COc1ccccc1NC1=C(NC(C)=O)C(=O)c2ccccc2C1=O | 78* | -9 | 8 | -2 | -39
CCOc1ccc(/C=C2\SC(=S)NC2=O)cc1OC | 21 | -10 | 2 | -38 | -17
COc1ccc(S(=O)(=O)n2[nH]c(=O)c(CCO)c2C)c([N+](=O)[O-])c1 | 15 | -3 | 0 | -16 | -34
CCn1cc(NC(=O)CCl)c(C)n1 | 12 | -1 | -4 | 11 | -1
CCOC(=O)c1cc(-c2ccccc2)sc1NC(=O)COC(=O)c1ccc(Cl)c(S(N)(=O)=O)c1 | 14 | 10 | 3 | -6 | 19
CN(C)CCCOc1ccc(Cl)cc1Br | 30 | 7 | -4 | -10 | 53*
COc1ccc(CNC(=O)C(C)N2C(=O)COc3ccc(C)cc32)c(OC)c1 (stereo not drawn) | -8 | 0 | . | -4 | -56
O=C(CN1CCN(c2ccc(F)cc2)CC1)NCC1CCCO1 (stereo not drawn) | 7 | -10 | -5 | -6 | -79
C/C(=N/NC(=O)CNC(=O)c1ccccn1)c1ccc([N+](=O)[O-])cc1 | 17 | -20 | -1 | -7 | -27
Cc1ccc(C(=O)O)cc1-c1ccc(C=C2C(=O)c3ccccc3C2=O)o1 | 57* | 25 | 2 | -62 | -55
O=C(CSc1cccc[n+]1[O-])Nc1cc2c(cc1Cl)C(=O)c1ccccc1C2=O | 85* | 99*[fluorescence artefact?] | 0 | 33* | 81*
COC(=O)c1ccc2nc(NC(=O)C(C)(C)C)sc2c1 | -19 | 1 | -2 | -1 | -2
CCCc1ccc(C(=O)NC(=O)c2ccccc2O)cc1 | 4 | -2 | . | -6 | -15
CCOC(=O)c1sc(SC)nc1N | 13 | -14 | -4 | -4 | -21
CCOc1cc(Br)c(Br)c(C=Nc2ccc(NC(C)=O)cc2)c1O | 51* | 44 | 4 | -193 | 6
CCS(=O)(=O)c1ccc(N)cc1 | 19 | 11 | -3 | -2 | 22
Oc1ccc(Nc2nc3ccccc3nc2Nc2ccc(O)cc2)cc1 | 82* | 62 | 1 | 66* | 24
CCc1cc2c(NCc3ccco3)ncnc2s1 | 31 | 87* | 0 | -15 | 16
CSc1nc(N)c(C(=O)Nc2ccc([N+](=O)[O-])cc2)s1 | 33 | -1 | . | -23 | -59
CC1=NNC(=O)C1CCC(=O)N/N=C(\C)c1ccccc1 (stereo not drawn) | -23 | -16 | 0 | -2 | -84
SMILES | Mcl1-Noxa inh | 14-3-3 Bad PPI | Bim-Mcl-1 | p47phox inh | Mcl1 Bid PPI
Cc1ccc([N+](=O)[O-])cc1NC(=O)CN1CCC(C)CC1 | 4 | -2 | -1 | 72* | -10
O=C(NC1CCCCC1)c1ccc(CNc2nc(=S)[nH]c3ccccc23)cc1 | -8 | -9 | -1 | 1 | -38
O=S(=O)(Nc1cccc(-c2cn3ccsc3n2)c1)c1ccc(F)cc1 | 0 | -21 | -2 | -13 | 98*
NNc1cc([N+](=O)[O-])cc2c1C(=O)N(Cc1ccccc1)S2=O (stereo not drawn) | 58* | 1 | -5 | -3 | -55
COc1cc(NS(=O)(=O)c2ccc(C)cc2)ccc1-n1cnnn1 | -4 | 14 | -4 | 53* | -9
Cc1ccc(C)c(NS(=O)(=O)c2ccc3[nH]c(=O)oc3c2)c1 | 59* | 14 | 0 | -25 | -57
Cc1cccc(NC(=O)c2nc[nH]c2C(=O)N[C@@H](Cc2ccccc2)C(=O)OCc2ccccc2)c1 | -79 | -14 | . | 0 | -56
CCOC(=O)c1c(C)oc2c1c(C(c1ccccc1)N1CCOCC1)c(O)c1ccccc12 (stereo not drawn) | 58* | 1 | 1 | 2 | 60*
Cc1ccc(NC(=O)CN2C(=O)N/C(=C\c3cccn3-c3cccc(C(=O)O)c3)C2=O)cc1 | 63* | 69 | 0 | -30 | -78
CN1C(=S)SC2CS(=O)(=O)CC21 (stereo not drawn) | -19 | 4 | . | -8 | -10
CN(C)c1ccc(CC(=O)c2nc3ccccc3s2)cc1 | 76* | 25 | 0 | -6 | -45
CCc1cccc(C)c1NC(=S)NCC1CCN(c2ccc(OC)cc2)C1 (stereo not drawn) | 48 | -8 | 0 | -5 | -31
O=C(N/N=C\c1ccc(Cl)s1)c1ccc(Cn2cccn2)o1 | -1 | -3 | -3 | -5 | -13
COc1ccc2nc(NC(=O)CN3CCN(C)CC3)sc2c1 | 20 | 30 | 0 | -14 | 29
S=c1[nH]nc(Cc2noc3ccccc23)n1-c1ccc(Cl)cc1 | 16 | -5 | -4 | -3 | 54*
O=C(Oc1ccccc1)c1cccc2cccnc12 | -25 | 14 | -1 | 99* | -27
Cc1cccc(C)c1NC(=S)/N=C/N(C)C | -2 | 5 | 0 | 91* | -29
COc1ccc(C2(CNS(=O)(=O)c3ccccc3)CCOCC2)cc1 | 17 | -2 | 0 | 0 | 3
CNS(=O)(=O)c1cccc(C(=O)OCc2cc(Cl)cc3c2OCOC3)c1 | 13 | -4 | -2 | -16 | -1
O=C(O)c1ccccc1NS(=O)(=O)c1cccc2cccnc12 | -1 | 31 | -3 | -5 | -4
CCOc1ccc(N/C=C/C(=O)c2ccccc2)c([N+](=O)[O-])c1 | -8 | -6 | -5 | 31* | 17
Cc1cc(OCc2nc3ccccc3s2)ccc1N | 21 | -3 | . | -5 | -20
O=C(O)c1cccc2c(-c3ccccc3)c(-c3ccccc3)[nH]c12 | 33 | 8 | . | -12 | -15
CC[n+]1ccc(C[n+]2ccccc2)c2ccccc21 | 23 | 31 | -1 | 79* | -31
